{
  "source": "ChEMBL document CHEMBL4513141",
  "about": "“CO-ADD screening of NIH (USA) - Clinical Collection” (2021)",
  "note": "Results with a measured potency or affinity are listed apart.",
  "data": [
    {"test_system": "Klebsiella pneumoniae", "details": "Concentration 20 uM; ASSAY_TEST Inhibition of Bacterial Growth; detection method Absorption (OD600); MEDIA CAMHB; plate type 384well; NBS; CORNING #3640; time 18 hr", "units": {"Inhibition": "%"}, "values": [
      {"smiles": "Sc1ncnc2nc[nH]c12", "note": "[MERCAPTOPURINE ANHYDROUS]", "Inhibition": 7.84},
      {"smiles": "CN(C)[C@@H]1C(=O)C(C(=O)NCN2CCCC2)=C(O)[C@@]2(O)C(O)=C3C(=O)c4c(O)cccc4[C@@](C)(O)C3CC12", "note": "(some centres not stated)", "Inhibition": 7.32},
      {"smiles": "CC(=O)O.CC(C)C[C@H](NC(=O)[C@@H](COC(C)(C)C)NC(=O)[C@H](Cc1ccc(O)cc1)NC(=O)[C@H](CO)NC(=O)[C@H](Cc1c[nH]c2ccccc12)NC(=O)[C@H](Cc1c[nH]cn1)NC(=O)[C@H]1CCC(=O)N1)C(=O)N[C@H](CCCNC(=N)N)C(=O)N1CCC[C@@H]1C(=O)NNC(N)=O", "Inhibition": 2.33},
      {"smiles": "OCc1cc(C(O)CNCCCCCCOCCCCc2ccccc2)ccc1O", "note": "(configuration not stated) [SALMETEROL]", "Inhibition": 16.35},
      {"smiles": "CCCc1cc(=O)[nH]c(=S)[nH]1", "note": "[PROPYLTHIOURACIL]", "Inhibition": 16.2},
      {"smiles": "COc1ccc(Cl)cc1C(=O)NCCc1ccc(S(=O)(=O)NC(=O)NC2CCCCC2)cc1", "note": "[GLYBURIDE]", "Inhibition": 8.21},
      {"smiles": "Cc1cccc(C)c1NC(=O)C(C)N", "note": "(configuration not stated) [TOCAINIDE]", "Inhibition": 13.74},
      {"smiles": "O=C(CCCN1CC=C(n2c(=O)[nH]c3ccccc32)CC1)c1ccc(F)cc1", "note": "[DROPERIDOL]", "Inhibition": 9.88},
      {"smiles": "CCCCNc1cc(C(=O)O)cc(S(N)(=O)=O)c1Oc1ccccc1", "note": "[BUMETANIDE]", "Inhibition": 11.75},
      {"smiles": "CC[N+](C)(CC)CCOC(=O)C(O)(c1ccccc1)C1CCCCC1.[Br-]", "note": "(configuration not stated) [OXYPHENONIUM BROMIDE]", "Inhibition": 20},
      {"smiles": "N[C@@H]1CONC1=O", "note": "[CYCLOSERINE]", "Inhibition": 12},
      {"smiles": "Nc1ccc2cn[nH]c2c1", "Inhibition": 2.93},
      {"smiles": "COC(=O)C1=C(C)NC(C)=C(C(=O)OCCN(C)Cc2ccccc2)C1c1cccc([N+](=O)[O-])c1.Cl", "note": "(configuration not stated) [NICARDIPINE HYDROCHLORIDE]", "Inhibition": -5.88},
      {"smiles": "CS(=O)(=O)O.Oc1ccc(C2CNCCc3c2cc(O)c(O)c3Cl)cc1", "note": "(configuration not stated) [FENOLDOPAM MESYLATE]", "Inhibition": 10.68},
      {"smiles": "CC(C)(C)NC(=O)[C@H]1CC[C@H]2[C@@H]3CC[C@H]4NC(=O)C=C[C@]4(C)[C@H]3CC[C@]12C", "note": "[FINASTERIDE]", "Inhibition": -7.24},
      {"smiles": "Cc1[nH]c(=O)c(C#N)cc1-c1ccncc1", "note": "[MILRINONE]", "Inhibition": 13.45},
      {"smiles": "CN1CCC(=C2c3ccccc3CCc3sccc32)CC1.O=C(O)/C=C\\C(=O)O", "Inhibition": 13.2},
      {"smiles": "Cl.O.O=C(c1ccc(F)cc1)C1CCN(CCn2c(=S)[nH]c3ccccc3c2=O)CC1", "Inhibition": 11.14},
      {"smiles": "CC(Oc1c(Cl)cccc1Cl)C1=NCCN1.Cl", "note": "(configuration not stated) [LOFEXIDINE HYDROCHLORIDE]", "Inhibition": 6.35},
      {"smiles": "Cl.O.OC[C@H]1O[C@@H](n2cnc3c(N[C@H]4CCC[C@@H]4O)ncnc32)[C@@H](O)C1O", "note": "(some centres not stated)", "Inhibition": 8.61},
      {"smiles": "CCc1cccc2c3c([nH]c12)C(CC)(CC(=O)O)OCC3", "note": "(configuration not stated) [ETODOLAC]", "Inhibition": 6.96},
      {"smiles": "CN(C)CCN(Cc1ccccc1)c1ccccn1.Cl", "note": "[TRIPELENNAMINE HYDROCHLORIDE]", "Inhibition": 2.28},
      {"smiles": "CC1=C(/C=C/C(C)=C/C=C/C(C)=C/C(=O)O)C(C)(C)CCC1", "note": "[TRETINOIN]", "Inhibition": 14.57},
      {"smiles": "Cl.O=C(O)/C=C/c1ccc(Cn2ccnc2)cc1", "Inhibition": 3.67},
      {"smiles": "Cc1ccc(N(CC2=NCCN2)c2cccc(O)c2)cc1", "note": "[PHENTOLAMINE]", "Inhibition": 6.34},
      {"smiles": "COc1ccc2c(c1)c(CC(=O)O)c(C)n2C(=O)c1ccc(Cl)cc1.O", "Inhibition": 8.34},
      {"smiles": "NS(=O)(=O)c1cc2c(cc1C(F)(F)F)NC(Cc1ccccc1)NS2(=O)=O", "note": "(configuration not stated) [BENDROFLUMETHIAZIDE]", "Inhibition": 6.67},
      {"smiles": "CC(=O)O[C@H]1C[C@@H]2CC[C@@H]3[C@H](CC[C@@]4(C)[C@H]3C[C@H]([N+]3(C)CCCCC3)[C@@H]4OC(C)=O)[C@@]2(C)C[C@@H]1N1CCCCC1.[Br-]", "note": "[VECURONIUM BROMIDE]", "Inhibition": -0.14},
      {"smiles": "N#Cc1ccc(C(c2ccc(C#N)cc2)n2cncn2)cc1", "note": "[LETROZOLE]", "Inhibition": 9.79},
      {"smiles": "CC(C(O)c1ccc(O)cc1)N1CCC(Cc2ccccc2)CC1.O.O=C(O)C(O)C(O)C(=O)O", "note": "(configuration not stated)", "Inhibition": 15.53},
      {"smiles": "O=C(O)c1cc(-c2ccc(F)cc2F)ccc1O", "note": "[DIFLUNISAL]", "Inhibition": 3.43},
      {"smiles": "Nc1nc2c(ncn2COCCO)c(=O)[nH]1", "note": "[ACYCLOVIR]", "Inhibition": 6.29},
      {"smiles": "CCCc1nc(C(C)(C)O)c(C(=O)OCc2oc(=O)oc2C)n1Cc1ccc(-c2ccccc2-c2nnn[nH]2)cc1", "note": "[OLMESARTAN MEDOXOMIL]", "Inhibition": 5.33},
      {"smiles": "Nc1ccn([C@@H]2CS[C@H](CO)O2)c(=O)n1", "note": "[LAMIVUDINE]", "Inhibition": 20.65},
      {"smiles": "Cl.Nc1c2c(nc3ccccc13)CCCC2", "note": "[TACRINE HYDROCHLORIDE]", "Inhibition": 15.67},
      {"smiles": "Cc1nc(=O)c2cc(CN(C)c3ccc(C(=O)N[C@@H](CCC(=O)O)C(=O)O)s3)ccc2[nH]1", "note": "[RALTITREXED]", "Inhibition": 9.17},
      {"smiles": "Cc1nccn1CC1CCc2c(c3ccccc3n2C)C1=O", "note": "(configuration not stated) [ONDANSETRON]", "Inhibition": 11.11}
    ]}
  ]
}
